Data published in PubChem BioAssay (Tox21).
Inconclusive results are not listed. Entries that show only a call come without a potency. Calls of active or inactive are those of the source. Unless noted, calls come from the whole dose curve.

What was measured:
[1] = Nuclear factor erythroid 2-related factor 2/antioxidant responsive element (Nrf2/ARE) small molecule agonists: qHTS cell viability counter screen in human keratinocytes (AID 1919968; active = well fitted curve in the direction sought with a large enough effect in the repeat runs; an effect the other way counts as inactive or inconclusive; note: nearly all actives have a fitted effect of over 55% in size)
In short: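 Viability counter-screen: KeratinoSens reporter cells, DMSO-delivered compounds, 23 h at 37 C, CellTiter-Fluor fluorescence.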

[2] = Nuclear factor erythroid 2-related factor 2/antioxidant responsive element (Nrf2/ARE) small molecule agonists: luciferase reporter gene qHTS assay in human keratinocytes (AID 1919969); note: nearly all actives have a fitted effect of over 35% in size; note: potency is the fitted concentration of half-maximal effect
[3] = target: Gonadotropin-releasing hormone receptor (Homo sapiens) (UniProt P30968); assay: Human gonadotropin-releasing hormone receptor (GnRHR) small molecule agonists, calcium flux assay in GnRHR-HEK293 cells (AID 1920063); note: nearly all actives have a fitted effect of over 35% in size
Chain of Gonadotropin-releasing hormone receptor (Homo sapiens) (P30968 whole entry, looked up): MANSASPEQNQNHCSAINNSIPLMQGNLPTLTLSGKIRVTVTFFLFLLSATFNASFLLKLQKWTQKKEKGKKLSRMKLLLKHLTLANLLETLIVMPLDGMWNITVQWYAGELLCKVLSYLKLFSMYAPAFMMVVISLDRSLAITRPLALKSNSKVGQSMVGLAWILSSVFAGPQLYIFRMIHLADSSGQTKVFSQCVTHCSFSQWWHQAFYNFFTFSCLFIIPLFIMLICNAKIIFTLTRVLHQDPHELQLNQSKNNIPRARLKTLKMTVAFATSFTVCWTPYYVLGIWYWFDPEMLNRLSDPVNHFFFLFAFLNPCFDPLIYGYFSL
In short: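 Tox21-format agonist screen using human GnRHR-expressing HEK293 cells and a fluorescent calcium dye; kinetic 3-min fluorescence reading after compound addition, 15-point concentration series run in triplicate.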

[4] = target: KiSS-1 receptor (Homo sapiens) (UniProt Q969F8); assay: Human kisspeptin (KISS1R) small molecule agonists, calcium flux assay in KISS1R-HEK293 cells (AID 1920064; active = well fitted curve in the direction sought with a large enough effect in the repeat runs; an effect the other way counts as inactive or inconclusive)
Chain of KiSS-1 receptor (Homo sapiens) (Q969F8 whole entry, looked up): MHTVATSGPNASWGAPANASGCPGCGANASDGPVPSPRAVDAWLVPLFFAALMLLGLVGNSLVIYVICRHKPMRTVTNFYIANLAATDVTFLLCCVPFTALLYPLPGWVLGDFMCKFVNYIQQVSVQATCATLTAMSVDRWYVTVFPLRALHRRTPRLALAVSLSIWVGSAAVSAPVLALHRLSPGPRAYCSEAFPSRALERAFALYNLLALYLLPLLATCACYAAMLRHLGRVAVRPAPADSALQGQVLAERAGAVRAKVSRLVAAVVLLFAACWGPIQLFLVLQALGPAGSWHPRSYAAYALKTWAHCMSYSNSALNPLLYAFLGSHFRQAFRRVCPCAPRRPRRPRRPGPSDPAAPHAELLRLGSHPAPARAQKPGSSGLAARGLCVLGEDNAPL
In short: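 Intracellular calcium mobilization in KISS1R-HEK293 cells was recorded by fluorescence (Ex/Em 480/540) for 3 min following compound addition to cells pre-loaded 1 h with calcium dye.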

[5] = G protein-coupled receptor (GPCR) small molecule agonists, calcium flux assay: HEK293 wild type cell line counter screen (AID 1920065)
In short: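 In this agonist-mode screen, ATP is the positive control and DMSO the vehicle. Cells grow 18 h before a 1 h dye incubation at 37 C; signal is taken at Ex/Em 480/540 over 3 min.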

[6] = p53 small molecule agonists, cell-based qHTS assay with human liver microsomes (AID 1963577)
In short: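 p53RE-bla reporter cells were pre-incubated 5 h at 37 C, then treated with compounds plus human liver microsomes (0.5 mg/mL final) and NADPH (0.5 mg/mL final) for 16 h at 37 C. Beta-lactamase activity was read by LiveBLAzer fluorescence after 2 h at room temperature.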

[7] = p53 small molecule agonists, cell-based qHTS assay with rat liver microsomes (AID 1963578)
In short: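 p53RE-bla cells were exposed to compounds together with rat liver microsomes (0.5 mg/mL final) and NADPH (0.5 mg/mL final) for 16 h at 37 C, then read by LiveBLAzer beta-lactamase fluorescence after 2 h at room temperature.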

[8] = p53 small molecule agonists, cell-based qHTS assay with human liver microsomes: qHTS cell viability counter screen (AID 1963579); note: nearly all actives have a fitted effect of over 45% in size
In short: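 p53RE-bla cells (4,000/well) were pre-incubated 5 h at 37 C, then given compounds in DMSO plus human liver microsomes (0.5 mg/mL final) and NADPH (0.5 mg/mL final) for 16 h at 37 C. Viability was read by CellTiter-Glo luminescence.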

[9] = p53 small molecule agonists, cell-based qHTS assay with rat liver microsomes: qHTS cell viability counter screen (AID 1963580); note: nearly all actives have a fitted effect of over 45% in size
In short: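 In HCT-116 cells carrying a p53 response element-bla reporter, compounds were metabolically activated in situ by rat liver microsomes with NADPH over 16 h. Cell ATP content then served as the cytotoxicity measure.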

[10] = p53 small molecule agonists, cell-based qHTS assay: qHTS cell viability counter screen (AID 1963581); note: nearly all actives have a fitted effect of over 45% in size
In short: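 Compounds are pinned onto HCT-116 p53RE-bla cells and left 16 h at 37 C. Following the reporter FRET read, ATP is quantified by CellTiter-Glo luminescence after 30 min at room temperature.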

[11] = p53 small molecule agonists, cell-based qHTS assay (AID 1963582; active = well fitted activation curve with a large enough effect in the signal ratio in the repeat runs, not every such curve was filed as active; the % refers to the signal ratio)
In short: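 Agonist activity was scored from beta-lactamase FRET fluorescence in p53RE-bla cells treated 16 h at 37 C with compounds in DMSO, substrate incubation being 2 h at room temperature.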

[12] = target: 5-hydroxytryptamine receptor 2A (Homo sapiens) (UniProt P28223); assay: 5-hydroxytryptamine receptor 2A (HTR2A) small molecule antagonists, cell-based qHTS assay (AID 1963586); note: nearly all actives have a fitted effect of over 45% in size
Chain of 5-hydroxytryptamine receptor 2A (Homo sapiens) (P28223 whole entry, looked up): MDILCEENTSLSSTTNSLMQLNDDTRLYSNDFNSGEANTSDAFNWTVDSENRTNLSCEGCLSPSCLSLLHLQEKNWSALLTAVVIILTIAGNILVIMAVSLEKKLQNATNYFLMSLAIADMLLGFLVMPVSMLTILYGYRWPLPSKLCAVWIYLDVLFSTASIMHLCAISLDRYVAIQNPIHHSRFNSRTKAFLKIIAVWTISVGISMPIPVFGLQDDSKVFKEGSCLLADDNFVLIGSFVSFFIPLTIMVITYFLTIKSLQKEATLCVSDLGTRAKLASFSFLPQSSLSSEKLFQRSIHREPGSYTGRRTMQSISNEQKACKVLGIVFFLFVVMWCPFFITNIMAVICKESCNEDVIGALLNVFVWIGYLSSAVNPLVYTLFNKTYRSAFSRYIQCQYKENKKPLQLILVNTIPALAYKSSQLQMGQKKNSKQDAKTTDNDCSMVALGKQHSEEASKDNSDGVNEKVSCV
In short: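 Antagonist-mode intracellular calcium assay: DOI (4 nM) added after 5 min compound pre-incubation at room temperature to dye-loaded HTR2A-CHO cells. Fluorescence followed for 3 min, sampled every second.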

[13] = target: 5-hydroxytryptamine receptor 2A (Homo sapiens) (UniProt P28223); assay: 5-hydroxytryptamine receptor 2A (HTR2A) small molecule agonists, cell-based qHTS assay (AID 1963587); note: nearly all actives have a fitted effect of over 30% in size
In short: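 HTR2A-CHO cells, plated 18 h at 37 C/5% CO2, dye-loaded 1 h at 37 C; compounds in DMSO added by pin tool (agonist mode). Intracellular calcium flux read as kinetic fluorescence on FDSS over 2 min at 1 s intervals.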

[14] = target: Muscarinic acetylcholine receptor M1 (Homo sapiens) (UniProt P11229); assay: Cholinergic receptor muscarinic 1 (CHRM1) small molecule agonists, cell-based qHTS assay (AID 1963589); note: nearly all actives have a fitted effect of over 35% in size
Chain of Muscarinic acetylcholine receptor M1 (Homo sapiens) (P11229 whole entry, looked up): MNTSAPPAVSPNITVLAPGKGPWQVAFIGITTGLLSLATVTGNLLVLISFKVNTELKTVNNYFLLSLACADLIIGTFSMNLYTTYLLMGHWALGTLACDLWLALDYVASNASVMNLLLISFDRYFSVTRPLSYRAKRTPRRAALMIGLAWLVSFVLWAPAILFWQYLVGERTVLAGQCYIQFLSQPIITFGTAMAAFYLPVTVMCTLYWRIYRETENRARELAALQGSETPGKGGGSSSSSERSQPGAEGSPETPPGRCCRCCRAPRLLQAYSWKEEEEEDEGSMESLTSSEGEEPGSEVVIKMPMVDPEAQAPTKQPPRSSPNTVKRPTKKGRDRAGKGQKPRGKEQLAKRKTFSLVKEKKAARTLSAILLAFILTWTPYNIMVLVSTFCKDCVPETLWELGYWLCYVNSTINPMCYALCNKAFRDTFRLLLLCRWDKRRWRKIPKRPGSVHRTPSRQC
In short: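 Stable CHRM1-CHO cells (human receptor) were incubated 18 h, dye-loaded for 1 h at 37 C and exposed to test compounds for agonist activity, with calcium-dependent fluorescence followed kinetically.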

[15] = cAMP Responsive Elements (CRE) small molecule agonists, cell-based qHTS assay (AID 1963590)
In short: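 FRET-based beta-lactamase readout (LiveBLAzer B/G, 2 h RT) quantified CRE activation in HEK 293T CRE-bla cells after 3 h treatment with DMSO-dissolved compounds.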

[16] = cAMP Responsive Elements (CRE) small molecule antagonists, cell-based qHTS assay (AID 1963591; active = well fitted inhibition curve with a large enough effect in the signal ratio in the repeat runs, not every such curve was filed as active; the % refers to the signal ratio)
In short: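 qHTS in CRE-bla HEK 293T cells: compound in DMSO, then 0.25 uM NKH477 (final), 3 h at 37 °C/5% CO2; beta-lactamase FRET read-out after 2 h substrate incubation.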

[17] = target: Beta-2 adrenergic receptor (Homo sapiens) (UniProt P07550); assay: Adrenergic beta2 receptor (ADRB2) small molecule antagonists, cell-based qHTS assay (AID 1963592); note: series mostly up to about 92 µM; nearly all actives have a fitted effect of over 50% in size
Chain of Beta-2 adrenergic receptor (Homo sapiens) (P07550 whole entry, looked up): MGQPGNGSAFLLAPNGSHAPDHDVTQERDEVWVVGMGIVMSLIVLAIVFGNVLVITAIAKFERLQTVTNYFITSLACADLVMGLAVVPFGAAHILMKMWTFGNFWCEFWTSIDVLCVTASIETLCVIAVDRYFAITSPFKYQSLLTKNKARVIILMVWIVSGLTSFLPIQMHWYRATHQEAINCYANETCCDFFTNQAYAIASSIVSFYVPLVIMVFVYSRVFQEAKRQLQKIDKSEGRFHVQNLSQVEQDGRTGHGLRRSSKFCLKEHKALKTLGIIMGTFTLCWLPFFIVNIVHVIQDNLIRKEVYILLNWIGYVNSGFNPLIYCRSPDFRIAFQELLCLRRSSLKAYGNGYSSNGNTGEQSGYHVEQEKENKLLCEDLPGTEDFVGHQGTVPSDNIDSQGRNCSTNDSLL
In short: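 Cells (CHO, stable ADRB2 overexpression) incubated 18-20hr at 37C; compounds added from DMSO; agonist mix (1nM isoproterenol, 100uM IBMX, 25uM Ro-20-1724) added; 0.5hr RT; d2-cAMP and anti-cAMP-cryptate added; 1hr RT; 665/615 nm read.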

[18] = target: D(2) dopamine receptor (Homo sapiens) (UniProt P14416); assay: Dopamine D2 receptor (DRD2) small molecule agonists, cell-based qHTS assay (AID 1963594); note: nearly all actives have a fitted effect of over 35% in size
Chain of D(2) dopamine receptor (Homo sapiens) (P14416 whole entry, looked up): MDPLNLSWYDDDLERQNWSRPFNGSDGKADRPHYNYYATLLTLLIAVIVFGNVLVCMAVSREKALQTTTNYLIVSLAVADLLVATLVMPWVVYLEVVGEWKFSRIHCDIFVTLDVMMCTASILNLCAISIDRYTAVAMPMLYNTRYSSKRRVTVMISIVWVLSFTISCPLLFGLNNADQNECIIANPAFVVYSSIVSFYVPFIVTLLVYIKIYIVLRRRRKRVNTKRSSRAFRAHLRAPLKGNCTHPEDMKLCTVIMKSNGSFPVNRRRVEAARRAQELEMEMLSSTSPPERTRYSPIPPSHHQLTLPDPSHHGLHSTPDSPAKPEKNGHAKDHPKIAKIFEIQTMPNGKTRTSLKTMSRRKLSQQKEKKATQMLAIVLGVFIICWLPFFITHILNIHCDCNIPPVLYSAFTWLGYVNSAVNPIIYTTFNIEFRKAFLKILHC
In short: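 HEK293 cells stably expressing DRD2 were cultured 24 h at 37 C, then given Ro20-1724 (0.1 mM final) and compounds for 10 min at room temperature. NKH477 (200nM) was then added for 30 min. cAMP was read by HTRF.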

[19] = target: D(2) dopamine receptor (Homo sapiens) (UniProt P14416); assay: Dopamine D2 receptor (DRD2) small molecule antagonists, cell-based qHTS assay (AID 1963595; active = well fitted inhibition curve with a large enough effect in the signal ratio in the repeat runs, with a control signal flat; the % refers to the signal ratio)
In short: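 Antagonist mode in DRD2-HEK293 cells: after compound addition with 0.1 mM Ro20-1724, cells received quinpirole (12 nM) and NKH477 (200 nM) for 30 min at room temperature; HTRF cAMP read after 1 h detection.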

[20] = target: Muscarinic acetylcholine receptor M1 (Homo sapiens) (UniProt P11229); assay: Cholinergic receptor muscarinic 1 (CHRM1) small molecule antagonists, cell-based qHTS assay (AID 1963588); note: nearly all actives have a fitted effect of over 40% in size
In short: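 CHRM1-CHO calcium-flux assay, antagonist mode. Cells were seeded 18 h, dye-loaded 1 h at 37 C and given compound for 5 min at RT, then acetylcholine was added at 50nM. FDSS fluorescence was read 3 min; 15 concentrations, three runs.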

With CO[C@@H]1[C@H](OC(=O)NC(=O)CCl)CC[C@]2(CO2)[C@H]1[C@@]1(C)O[C@@H]1CC=C(C)C the activity change, negative = cytotoxicity [1] was -2.18% [at 19 µM] (inactive), the Potency [2] was 16.7 µM (active) and the activity change [3] was 0.0131% [at 11.8 µM, hits give high values] (inactive). The activation [4] was 0.453% [at 15.8 µM] (inactive), the activation [5] was 2.6% [at 11.8 µM] (inactive) and the activation [6] was -1.53% [at 13.5 µM] (inactive). The activation [7] was 1.99% [at 13.6 µM] (inactive), the activity change, negative = cytotoxicity [8] was 1.12% [at 13.5 µM] (inactive) and the activity change, negative = cytotoxicity [9] was -0.0178% [at 13.5 µM] (inactive). The activity change, negative = cytotoxicity [10] was 4.01% [at 13.5 µM] (inactive), the activation [11] was -1.88% [at 13.5 µM] (inactive) and the activity, negative = inhibition [12] was -0.303% [at 12.7 µM] (inactive). The activation [13] was -4.56% [at 15.9 µM] (inactive), the activation [14] was -0.344% [at 15.8 µM] (inactive) and the activation [15] was -1.17% [at 19 µM] (inactive). For the same compound, the activity change, negative = inhibition [16] was -7.46% [at 18.9 µM] (inactive), the activity change, negative = inhibition [17] was -3.1% [at 19 µM] (inactive) and the activation [18] was 1.8% [at 19 µM] (inactive). The activity change, negative = inhibition [19] was -0.406% [at 18.9 µM] (inactive).
For C=CCN=C=S, the Potency [1] was “inactive”, the Potency [2] was “inactive” and the Potency [3] was “inactive”. For the same compound, the Potency [4] was “inactive”, the Potency [5] was “inactive” and the Potency [6] was “inactive”. For the same compound, the Potency [7] was “inactive”, the Potency [8] was “inactive” and the Potency [9] was “inactive”. The Potency [10] was “inactive”, the Potency [11] was “inactive” and the Potency [12] was “inactive”. The Potency [13] was “inactive”, the Potency [20] was “inactive” and the Potency [14] was “inactive”. The Potency [16] was “inactive”, the Potency [18] was “inactive” and the Potency [19] was “inactive”.
In the case of CC(Oc1ccc(Cl)cc1Cl)C(=O)O (stereo not given), the Potency [1] is reported as “inactive”, the Potency [2] is reported as “inactive” and the Potency [3] is reported as “inactive”. For the same compound, the Potency [4] was “inactive”, the Potency [5] was “inactive” and the Potency [6] was “inactive”. The Potency [7] was “inactive”, the Potency [8] was “inactive” and the Potency [9] was “inactive”. The Potency [10] was “inactive”, the Potency [11] was “inactive” and the Potency [12] was “inactive”. The Potency [13] was “inactive”, the Potency [20] was “inactive” and the Potency [14] was “inactive”. The Potency [17] was “inactive” and the Potency [19] was “inactive”.
With CC1(C)CC(=O)CC(C)(C)N1[O] the Potency [1] was “inactive”, the Potency [2] was “inactive” and the Potency [3] was “inactive”. The Potency [4] was “inactive”, the Potency [5] was “inactive” and the Potency [6] was “inactive”. The Potency [7] was “inactive”, the Potency [8] was “inactive” and the Potency [9] was “inactive”. The Potency [10] was “inactive”, the Potency [11] was “inactive” and the Potency [12] was “inactive”. The Potency [13] was “inactive”, the Potency [20] was “inactive” and the Potency [15] was “inactive”. The Potency [16] was “inactive”, the Potency [17] was “inactive” and the Potency [18] was “inactive”. For the same compound, the Potency [19] was “inactive”.
For ClCc1ccccc1CCl, the Potency [1] was “inactive”, the Potency [2] was 61.1 µM (active) and the Potency [3] was “inactive”. For the same compound, the Potency [4] was “inactive”, the Potency [5] was “inactive” and the Potency [6] was “inactive”. The Potency [7] was “inactive”, the Potency [8] was “inactive” and the Potency [9] was “inactive”. The Potency [10] was “inactive”, the Potency [11] was “inactive” and the Potency [12] was “inactive”. For the same compound, the Potency [13] was “inactive”, the Potency [20] was “inactive” and the Potency [15] was “inactive”. For the same compound, the Potency [16] was “inactive”, the Potency [17] was “inactive” and the Potency [18] was “inactive”. For the same compound, the Potency [19] was “inactive”.
For CN1C(=O)NC(=O)C(C)(C2=CCCCC2)C1=O (stereo not given), the Potency [1] was “inactive”, the Potency [2] was “inactive” and the Potency [3] was “inactive”. The Potency [4] was “inactive”, the Potency [5] was “inactive” and the Potency [6] was “inactive”. The Potency [7] was “inactive”, the Potency [8] was “inactive” and the Potency [9] was “inactive”. For the same compound, the Potency [10] was “inactive”, the Potency [11] was “inactive” and the Potency [12] was “inactive”. For the same compound, the Potency [13] was “inactive”, the Potency [14] was “inactive” and the Potency [15] was “inactive”. For the same compound, the Potency [16] was “inactive”, the Potency [17] was “inactive” and the Potency [18] was “inactive”. For the same compound, the Potency [19] was “inactive”.
For Cc1cccc(C)c1N, the Potency [1] was “inactive”, the Potency [2] was “inactive” and the Potency [3] was “inactive”. For the same compound, the Potency [4] was “inactive”, the Potency [5] was “inactive” and the Potency [6] was “inactive”. For the same compound, the Potency [7] was “inactive”, the Potency [8] was “inactive” and the Potency [9] was “inactive”. The Potency [10] was “inactive”, the Potency [11] was “inactive” and the Potency [12] was “inactive”. The Potency [13] was “inactive”, the Potency [20] was “inactive” and the Potency [14] was “inactive”. The Potency [16] was “inactive”, the Potency [17] was “inactive” and the Potency [18] was “inactive”. The Potency [19] was “inactive”.
